Rows were chosen to be rich in hits. Some 1.1% of all compounds tested hit in one or more screens of this group.
HTR5A ag: activates human HTR5A in OPRM1-OPRD1 agonist counter-screen; P47898; HTR5A agonist assay, luminescence, cell-based; activation, % at 9.3 µM; 340,000 tested, 0.61% active; AID 504692; in the data active means activation mostly above about 9.5%, no sharp cut-off; inactive means mostly below about 7.6%;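 further: 0% = cells with vehicle only and 100% = reference agonist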
Target sequence (P47898 whole entry, looked up): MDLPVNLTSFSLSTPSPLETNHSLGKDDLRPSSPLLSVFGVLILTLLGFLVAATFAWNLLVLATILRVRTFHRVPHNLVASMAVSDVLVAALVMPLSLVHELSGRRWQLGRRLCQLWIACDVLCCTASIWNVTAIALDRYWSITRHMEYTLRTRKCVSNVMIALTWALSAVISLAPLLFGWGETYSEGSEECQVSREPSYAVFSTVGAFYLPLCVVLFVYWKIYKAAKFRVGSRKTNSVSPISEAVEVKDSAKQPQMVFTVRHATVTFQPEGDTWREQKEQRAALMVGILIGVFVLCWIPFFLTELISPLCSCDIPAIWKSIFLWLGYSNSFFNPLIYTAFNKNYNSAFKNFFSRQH
MOR-DOR ag: agonists of human mu-delta opioid receptor heterodimerization. P35372+P41143. cells, OPRM1-OPRD1 heterodimerization, luminescence. activation, % at 9.3 µM. 340,000 tested, 0.3% active. AID 504326; in the data active means activation above about 18%;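 further: 0% = vehicle-treated cells and 100% = reference agonist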
MOR-DOR inv ag: inverse agonist of human OPRM1-OPRD1 heterodimerization. P35372+P41143. cell-based MOR-DOR heterodimer luminescence, inverse agonism. 340,000 tested, 0.21% active. inhibition, % at 9.3 µM; in the data active means inhibition above about 22%, passing the limit was not always enough;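 further: 0% = cells with DMSO and 100% = wells without cells with DMSO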
HTR5A inv ag: inverse agonist of human HTR5A in OPRM1-OPRD1 counter-screen | 340,000 tested, 0.083% active | inhibition, % at 9.3 µM | P47898 | HTR5A cell line, luminescence, inverse agonism; in the data active means inhibition mostly above about 23%, no sharp cut-off; inactive means mostly below about 18%;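 further: 0% = cells with DMSO and 100% = no-cell wells with DMSO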
MOR-DOR inv conf: OPRM1-OPRD1 heterodimer inverse agonism, confirmation; shares compounds with MOR-DOR inv ag; cells expressing OPRM1/OPRD1 heterodimer, luminescence; inhibition, % at 9.3 µM; 580 tested, 20% active; AID 504900; in the data active means inhibition above about 32%;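 further: 0% = cells with DMSO and 100% = wells lacking cells with DMSO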
HTR5A inv count: inverse agonist of human HTR5A in OPRM1-OPRD1 counter-screen; HTR5A-expressing cells, luminescence, inverse agonism; shares compounds with MOR-DOR inv ag; inhibition, % at 9.3 µM; 580 tested, under 10 active; call rule not given here;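 further: 0% = cells with DMSO and 100% = no-cell wells with DMSO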
The depositor's hits bear a star; i = inactive; · = no result shown.

SMILES | HTR5A ag | MOR-DOR ag | MOR-DOR inv ag | HTR5A inv ag | MOR-DOR inv conf | HTR5A inv count
Cn1c(-c2ccc(F)cc2)cnc1NCc1ccccc1F | 0 | -7 | 38* | -18 | -10 | -5
NC(=S)c1cc2ccc(O)cc2oc1=O | -5 | -5 | 31* | -1 | 11 | 1
O=C(O)COc1ccccc1/C=N/NC(=O)c1cc(-c2ccccc2)nc2ccccc12 | -4 | -1 | 7 | 22 | · | ·
Cc1ccc(S(=O)(=O)CCC(=O)OCC(=O)c2ccc(C)c(C)c2)cc1 | 2 | -2 | 10 | -29 | · | ·
Cc1ccc(C(=O)COC(=O)CCC(=O)NC2CCCCC2)cc1[N+](=O)[O-] | -6 | -9 | 47* | 32 | 35* | 16
O=C(Nc1cc(Sc2ccccn2)cc([N+](=O)[O-])c1)c1cccc(Cl)c1 | 1 | 4 | -23 | -2 | · | ·
O=C(O)c1ccc2nc3c(nc2c1)-c1ccccc1C3=O | 11 | -9 | 42* | 22 | 46* | 12
CCOc1ccc(CCN2C(=S)N([C@@H](CC(C)C)CN3CCCC3CN3C(=S)NC[C@@H]3CC(C)C)C[C@@H]2Cc2ccccc2)cc1 (stereo partly specified) | 1 | -3 | 14 | -4 | · | ·
Cc1ccc(OCCCN2C(=O)C(=O)c3cccc(C)c32)cc1 | -1 | -8 | 45* | 3 | 12 | 5
O=C1C(NS(=O)(=O)c2cccs2)=C(N2CCOCC2)C(=O)c2ccccc21 | -1 | -8 | 41* | 39 | 6 | 7
Cc1ccccc1NC1(C#N)C(=O)Nc2ccccc21 (stereo unspecified) | -7 | -12 | 58* | 4 | -251 | -6
CC(=O)N(/N=C1\Sc2ccccc2C1=O)c1ccccc1C | -16 | -10 | 51* | 35 | -200 | -6
COc1ccccc1OCCCN1C(=O)C(=O)c2cccc(C)c21 | -5 | -8 | 41* | 13 | 56* | 3
O=C(CSc1n[nH]c(-c2ccco2)n1)Nc1ccc(Br)cc1 | -4 | -3 | 17 | 16 | · | ·
CN(C)S(=O)(=O)c1cccc(COC(=O)c2ccc3c(c2)OCO3)c1 | 0 | 0 | -2 | 22 | · | ·
CSCCC1NC(=S)N(Cc2ccccc2)C1=O (stereo unspecified) | -1 | -9 | 42* | 2 | -300 | -25
O=C(OCc1nc2ccccc2s1)c1ccc(Br)o1 | 0 | 1 | -5 | -2 | · | ·
CCCc1nnc(NC(=S)Nc2ccccc2)s1 | -5 | 1 | -5 | 5 | · | ·
CC(C)(C)NC(=O)CN(Cc1cccs1)C(=O)CN1C(=O)C(=O)c2ccccc21 | 6 | -6 | 33* | -16 | 24 | 14
CCc1nnc(NC(=O)CCC(=O)NC2CCCCCC2)s1 | 1 | -4 | 18 | 19 | · | ·
COCCN(C(=O)CSc1nnc(-c2cccc(F)c2)n1N)c1c(N)n(CC(C)C)c(=O)[nH]c1=O | 3 | -1 | 7 | 4 | · | ·
O=C(NCc1ccco1)c1cc2ccccc2o1 | 0 | -1 | 8 | 0 | · | ·
COc1cc2c(cc1OC)C(c1cccc([N+](=O)[O-])c1)NC(=O)C2 (stereo unspecified) | -4 | -2 | 8 | 2 | · | ·
CCCNC(=O)C1CCC(CNS(=O)(=O)c2ccc3c(c2)CC(C)N3C(C)=O)CC1 (stereo unspecified) | -2 | -3 | 19 | 13 | · | ·
Cn1cnc([N+](=O)[O-])c1Sc1ncccc1N | -12 | -9 | 46* | 29* | -4 | 17
SMILES | HTR5A ag | MOR-DOR ag | MOR-DOR inv ag | HTR5A inv ag | MOR-DOR inv conf | HTR5A inv count
Cc1oc2c(c(=O)c1C)C(=O)CC(c1ccccc1)C2 (stereo unspecified) | 2 | -2 | 10 | 2 | · | ·
CN1CCc2c(sc(NC(=O)Cc3ccccc3)c2C(N)=O)C1 | 12 | -1 | 6 | -36 | · | ·
CCN(CC)S(=O)(=O)c1cc(NC(=O)CN2CCN(c3ccccn3)CC2)ccc1C | 6 | -2 | 11 | 1 | · | ·
CCC1=NC(c2ccc(Br)cc2)N(O)C1(C)C (stereo unspecified) | -1 | -6 | 33* | 3 | 25 | -7
Cc1cc(Br)ccc1N=C1C(=O)Nc2ccccc21 | -4 | -10 | 50* | 15 | 14 | 8
CS(=O)(=O)Nc1ccc(S(=O)(=O)N2CCCCCC2)cc1 | 1 | -2 | 10 | 15 | · | ·
CC(C)(C)OC(=O)C[C@H]1C/C=C\C[C@H](CC(=O)N[C@H](CO)Cc2ccccc2)C(=O)N2CCC[C@H]2COC1=O | 4 | -4 | 17 | -15 | · | ·
FC(F)(F)c1nc2ccccc2n2c(-c3ccc(Cl)cc3)nnc12 | -4 | -7 | 31* | 9 | 14 | 4
CSc1ncccc1C(=O)OCC(=O)NC(C)CCc1ccccc1 (stereo unspecified) | 9 | -3 | 13 | -26 | · | ·
O=C(c1ccco1)N1CCC(c2nc3c(nnn3Cc3c(Cl)cccc3Cl)c(=O)[nH]2)CC1 | 1 | 0 | -3 | -30 | · | ·

Assay outcomes deposited in PubChem BioAssay by The Scripps Research Institute Molecular Screening Center.
